Source: PubChem BioAssay (National Center for Advancing Translational Sciences (NCATS))
JMJD2A Tudor inh: blocks the human JMJD2A Tudor domain | O75164 | 4.4% of 390,000 active | AID 504339 | Potency, µM (doses to about 114 µM), actives largely listed as inhibitors | AlphaScreen JMJD2A-Tudor / H3K4me3 peptide binding; note: nearly all actives have a fitted effect of over 50% in size
BAZ2B inh: BAZ2B (human) inhibition; 4.4% of 360,000 active; Potency, µM (doses to about 114 µM), most hits filed as inhibitors; AlphaScreen BAZ2B-H3K14Ac peptide displacement; Q9UIF8; note: nearly all actives have a fitted effect of over 60% in size
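Complex of BAZ2B and biotin-H3K14Ac (50 nM apiece) forms over 30 min at RT, then faces library compounds up to 110 uM for another 30 min; AlphaScreen beads added, 20 min dark incubation, luminescence read.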
HP1b chromo inh: inhibitors of HP1-beta chromodomain binding to methylated histone tails. Potency, µM (series often up to 114 µM), usual class: inhibitors. 0.56% of 390,000 active. AlphaScreen HP1-beta / biotin-H3K9me3 peptide binding. P83916; note: nearly all actives have a fitted effect of over 70% in size
Target sequence (P83916 whole entry, looked up): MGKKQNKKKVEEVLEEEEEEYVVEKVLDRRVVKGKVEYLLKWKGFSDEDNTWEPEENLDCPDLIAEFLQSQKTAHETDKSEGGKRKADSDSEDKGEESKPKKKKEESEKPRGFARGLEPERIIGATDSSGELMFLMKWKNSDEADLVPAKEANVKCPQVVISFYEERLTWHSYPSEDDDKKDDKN
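Compound inhibition of the preformed complex between 50 nM HP1-beta and 50 nM biotinylated H3K9me3 peptide was read by AlphaScreen. Buffer was PBS pH 7.4 with 0.01% Tween-20. Incubations ran 30 min at room temperature, with 10 ug/mL donor/acceptor beads.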
L3MBTL1 block: blocks human L3MBTL1. Q9Y468. Potency, µM (top dose mostly 57.1 µM), hits mostly inhibitors. AID 485360. 0.66% of 230,000 active. AlphaScreen L3MBTL1–H3K9me1 peptide binding; note: nearly all actives have a fitted effect of over 60% in size
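AlphaScreen proximity signal between nickel-chelate acceptor and streptavidin donor beads (final 10 ug/mL) reports binding of 50 nM L3MBTL1 to 75 nM biotin-H3 K9me1 peptide; complex incubated with compounds 30 min at room temperature; cefsulodin titration as control.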
G9a block: blocks human histone lysine methyltransferase G9a; G9a H3K9 monomethylation, AlphaScreen, 2 h; Potency, µM (doses to about 102 µM), usual class: inhibitors; 8.8% of 350,000 active; AID 504332; note: nearly all actives have a fitted effect of over 75% in size
Target sequence (Q96KQ7 913-1193 limits assumed): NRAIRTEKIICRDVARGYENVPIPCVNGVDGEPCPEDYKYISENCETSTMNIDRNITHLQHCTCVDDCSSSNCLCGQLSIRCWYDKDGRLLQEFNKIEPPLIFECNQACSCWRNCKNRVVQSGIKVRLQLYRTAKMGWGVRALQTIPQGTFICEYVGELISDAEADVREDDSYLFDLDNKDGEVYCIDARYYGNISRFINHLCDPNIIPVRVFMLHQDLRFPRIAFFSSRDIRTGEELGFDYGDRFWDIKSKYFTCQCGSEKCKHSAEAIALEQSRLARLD
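Methyltransferase reactions run at room temperature for 2 h (20 nM enzyme, 500 nM biotin-H3K9 peptide, 20 uM SAM) after a 15 min compound preincubation; product detected by AlphaScreen beads and anti-H3K9me1 antibody.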
GLS inh: glutaminase GLS (human) inhibition | AID 624170 | 0.21% of 410,000 active | GLS enzymatic activity, qHTS titration | O94925 | Potency, µM (doses to about 45.5 µM), hits mostly inhibitors
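Compounds were pin-transferred onto hKGA, after which L-glutamine (1 mM solution) and a detection mix of glutamate oxidase, HRP and Amplex Red were added. Initial and 30 min RT fluorescence reads were collected.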
Each line names hits and unclear results; the compound was inactive in the other large screens; ! = not active in a repeat. In the library only some 10% were active in any assay of this set; here they are far more common. Calls come from the whole dose curve; as a rule, active = well fitted curve in the direction sought with a large enough effect; inconclusive = small, poorly fitted or top-dose-only effect, or another doubt; inactive = no such curve, though single readings can be large; an effect the other way counts as inactive or inconclusive.

O=C(CN(CCc1ccccc1)C(=O)CNS(=O)(=O)c1ccccc1)NCc1ccco1	none
CN1CCN(Cc2nc3ccccc3c(=O)n2Cc2nc(-c3ccccc3F)cs2)CC1	G9a block 35µM
COc1cc(NS(=O)(=O)c2ccc(NC(=S)NC(=O)c3ccco3)cc2)ncn1	G9a block 50µM
Cc1cccc(NC(=O)CSc2nc3ccccc3nc2N2CCOCC2)c1C	none (no result: L3MBTL1 block)
CC(c1nc2ccccc2n1Cc1ccccc1)N1CCCCC1 (stereo not given)	none (no result: L3MBTL1 block)
O=C1C(Nc2cccc(O)c2)=C(N2CCCCC2)C(=O)c2ccccc21	JMJD2A Tudor inh 14µM, BAZ2B inh 22µM, HP1b chromo inh 22µM, L3MBTL1 block inconclusive (no result: G9a block)
COc1ccccc1/C=C/C(=O)NCC(=O)N/N=C/c1ccc(C)o1	G9a block 44.7µM (no result: L3MBTL1 block)
CCC1(c2ccc(F)cc2)NC(=O)N(CC(=O)c2cc(C)n(C3CC3)c2C)C1=O (stereo not given)	G9a block 50µM
O=C1CCCCC2CCCCN12 (stereo not given)	none (no result: JMJD2A Tudor inh, BAZ2B inh, HP1b chromo inh, L3MBTL1 block, GLS inh)
Cc1ccc(-n2c([C@@H]3C[C@H]3c3ccccc3)n[nH]c2=S)cc1	G9a block 0.501µM
CCOC(=O)C1CCCN(Cc2cn3c(-c4cccc(Br)c4)nnc3s2)C1 (stereo not given)	BAZ2B inh inconclusive (no result: L3MBTL1 block)
COCC(=O)Nc1ccc(C(C)C)cc1	none (no result: L3MBTL1 block)
CNc1ccc(C=C2C=Cc3ccccc32)cc1	JMJD2A Tudor inh 28.2µM, HP1b chromo inh 39.8µM (no result: BAZ2B inh, L3MBTL1 block, G9a block)
O=C1/C(=C/c2ccccc2Cl)SC(=S)N1CCCC(=O)N(CCO)c1ccccc1	JMJD2A Tudor inh 8.9µM, BAZ2B inh 3.2µM, G9a block 20µM (no result: L3MBTL1 block)
C=CCn1c(SCn2nnc3ccccc3c2=O)nnc1-c1ccc(F)cc1	G9a block 32µM
O=C1N(Cc2cccnc2)C[C@@H]2C[C@@H](c3cccc(Oc4ccccc4)c3)N3CCC[C@@]123	BAZ2B inh inconclusive, G9a block 13µM
CCOc1ccc(N=C(/C(C(=O)C(=O)N2CCOCC2)=C(\O)c2ccccc2)c2ccccc2)cc1	G9a block 50µM
CCOC(=O)c1c(Nc2ccc(C)c(C)c2)nnc(-c2ccccc2)c1-c1ccccc1	JMJD2A Tudor inh inconclusive, BAZ2B inh inconclusive, HP1b chromo inh inconclusive, G9a block inconclusive (no result: L3MBTL1 block)
Cc1nn(CCCC(=O)N2CCc3ccccc3C2)c(=O)c2cc3sccc3n12	G9a block 79µM (no result: L3MBTL1 block)
CCN(CC)c1ccc(/C=N\N2CCN(Cc3ccc(C)cc3)CC2)cc1	JMJD2A Tudor inh 22µM, BAZ2B inh 18µM, HP1b chromo inh 20µM, L3MBTL1 block inconclusive, G9a block 7.1µM
Brc1cc2ccccc2[n+](Cc2ccccc2)c1	none
CCOC(=O)c1oc2ccc(S(=O)(=O)n3nc(-c4cc(OC)cc(OC)c4)cc3N)cc2c1C	none (no result: L3MBTL1 block)
Cc1ccccc1-c1ccccc1N	none
CCn1c(SCC(=O)Nc2ccc(N3CCOCC3)c(Cl)c2)nnc1-c1ccc(N)cc1	JMJD2A Tudor inh inconclusive, G9a block 45µM (no result: L3MBTL1 block)
COc1ccc(/C=N/NC(=O)c2cccc(S(=O)(=O)N3CCCC3)c2)cc1O	none
Cc1cccc(/C=N/n2c(-c3cc(-c4ccccc4)n[nH]3)n[nH]c2=S)c1	JMJD2A Tudor inh 79µM, HP1b chromo inh inconclusive, G9a block 1.6µM
CCOC(=O)/C(C#N)=C/c1ccc(OC)c(OC)c1	none (no result: L3MBTL1 block)
COCCN1C(=O)C(O)=C(C(C)=O)C1c1ccc(F)cc1 (stereo not given)	JMJD2A Tudor inh 40µM, BAZ2B inh 79µM, G9a block inconclusive
Cc1ccc(N2CCn3c2nc2c3c(=O)n(CCCc3ccccc3)c(=O)n2C)cc1	JMJD2A Tudor inh inconclusive, BAZ2B inh inconclusive, G9a block inconclusive (no result: L3MBTL1 block)
CCCn1c(SCc2nc(-c3ccc(OC)c(OC)c3)no2)nnc1-c1ccccc1	none (no result: L3MBTL1 block)
Cc1cc2nc3c(=O)[nH]c(=O)[nH]c3nc2c([N+](=O)[O-])c1N	JMJD2A Tudor inh 45µM, BAZ2B inh 50µM, HP1b chromo inh inconclusive, L3MBTL1 block inconclusive, G9a block 32µM
Cc1cc(Br)ccc1N=C1NC(=O)CS1	G9a block 20µM
CC(/C=C/c1ccco1)=N\NC(=O)c1cc(Cl)ccc1O	G9a block 40µM (no result: L3MBTL1 block)
Cc1nc(NC(=O)c2cc3ccccc3o2)sc1C	BAZ2B inh 56µM (no result: L3MBTL1 block)
CCN(CC)CCNCc1ccc(-c2ccc(Cl)cc2)o1	JMJD2A Tudor inh inconclusive, BAZ2B inh inconclusive, G9a block 50µM
NCCC1CCCC(CCN)N1 (stereo not given)	G9a block 8.9µM!
COCCCNc1nc2c([nH]1)c(=O)[nH]c(=O)n2C	none
CCC(C)n1c(-c2cccc(S(=O)(=O)N3CCOCC3)c2)n[nH]c1=S (stereo not given)	JMJD2A Tudor inh 5.6µM, G9a block 3.2µM
COc1ccc(Nc2c3ccccc3nc3ccccc23)cc1	JMJD2A Tudor inh inconclusive, BAZ2B inh inconclusive, G9a block 40µM (no result: L3MBTL1 block)
O=C1CC(c2ccccc2)Sc2ccccc2N1Cc1ccccc1F (stereo not given)	none (no result: L3MBTL1 block)
COc1ccc(N2CCN(C(=O)c3cc4c(-c5ccccc5F)nn(C)c4s3)CC2)cc1	JMJD2A Tudor inh 11µM, HP1b chromo inh inconclusive, G9a block 11µM (no result: BAZ2B inh, L3MBTL1 block)
C#CCOCCOCCOCCNc1nc(N2CCN(C(=O)[C@H](Cc3cc4ccccc4[nH]3)n3cc([C@@H](N)Cc4ccc(O)cc4)nn3)CC2)nc(N2CCN(C(=O)[C@H](Cc3cc4ccccc4[nH]3)n3cc([C@@H](N)CC(C)C)nn3)CC2)n1	JMJD2A Tudor inh 50.1µM, BAZ2B inh inconclusive, G9a block inconclusive (no result: L3MBTL1 block)
c1nc(NCCCN2CCOCC2)c2cc(-c3ccc4c(c3)OCO4)ccc2n1	none (no result: BAZ2B inh, HP1b chromo inh, L3MBTL1 block, G9a block, GLS inh)
CCOCCCNS(=O)(=O)c1ccc(NC(=O)c2ccc(OC)c([N+](=O)[O-])c2)cc1	JMJD2A Tudor inh 11µM
CN(C)c1ccc(CNC(=O)C2CCN(S(=O)(=O)c3cn(C)cn3)CC2)cc1	none (no result: L3MBTL1 block)
Cc1c(NC(=O)Cc2ccc(F)cc2)cccc1-c1nc2cccnc2s1	JMJD2A Tudor inh inconclusive, G9a block inconclusive (no result: L3MBTL1 block)
C/C=C/COC(=O)c1[nH]c2c(c1C)C(=O)CC(c1ccco1)C2 (stereo not given)	JMJD2A Tudor inh 50µM, BAZ2B inh 50µM, L3MBTL1 block inconclusive, G9a block 45µM
O=C(Oc1ccc2c(c1)OCO2)C12CC3CC(CC(C3)C1)C2	none
CCCOc1ccc(OC(=O)c2cn(-c3ccc(OC)cc3)c(=O)c3ccccc23)cc1	none (no result: L3MBTL1 block)
CCOc1cc(C(=O)NCc2ccc3c(c2)CCN3C(=O)c2ccc(F)cc2)cc(OCC)c1OCC	none (no result: L3MBTL1 block)
COc1cc(/C=C2\SC(=S)N(NS(=O)(=O)c3ccc(C)cc3)C2=O)ccc1O	BAZ2B inh inconclusive, HP1b chromo inh inconclusive, G9a block 25µM
O=C(OC[C@@H]1O[C@@](O)(COC(=O)c2cccnc2)[C@H](OC(=O)c2cccnc2)[C@H]1OC(=O)c1cccnc1)c1cccnc1	G9a block inconclusive (no result: JMJD2A Tudor inh, BAZ2B inh, HP1b chromo inh, L3MBTL1 block)
CN(Cc1ccccc1)C(=O)Cn1c(=O)c2cccn2c2ccc(F)cc21	none (no result: L3MBTL1 block)
CC(C)(C)C(=O)N1CCN(c2ccc(NC(=O)c3ccc([N+](=O)[O-])o3)cc2)CC1	none (no result: L3MBTL1 block)
COc1ccc(Nc2cc(C)c3cc(NC(=O)COc4cccc(C)c4)ccc3n2)cc1	JMJD2A Tudor inh inconclusive, BAZ2B inh inconclusive, G9a block inconclusive (no result: L3MBTL1 block)
C[N+](C)(C)CCCNC(=O)c1ccc(/C=N/O)nc1	JMJD2A Tudor inh 4µM, BAZ2B inh 20µM, G9a block inconclusive (no result: L3MBTL1 block)
C[C@@H]1NC(=O)[C@H](CCC(=O)O)NC(=O)c2cc([N+](=O)[O-])cc(F)c2NCCC[C@@H](C(N)=O)NC1=O	G9a block 79µM
